# Bioassay records (PubChem BioAssay)
# The list is not random: actives were taken first. Their share in the collection is about 2.9%.
# Rango dissoc inh = inhibition of RanGTP-driven Rango-importin beta dissociation | actives 0.071% (n = 340,000) | AID 540253 | Potency, µM (series often up to 46.1 µM), inactives show top-dose activity change, negative = inhibition | Biochemical FRET Rango-importin beta, RanGTP-induced dissociation | O95149+P62826; further: potency means the concentration at half of the fitted maximal effect; % of control where 0% means no effect; nearly all actives have a fitted effect of over 45% in size
#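 Rango FRET biosensor (snurportin-1 IBB flanked by N-terminal EYFP and C-terminal CFP10) at 0.1 uM, with 0.25 uM importin beta in PBS, 1mM DTT, 0.02% Tween-20, 0.1% BSA. 0.6 uM Ran, 2mM GTP and 0.2 uM RCC1 were then added for 45 min at room temperature. Inhibition read as loss of FRET rise.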
# TSG101-PTAP inh = blocks PTAP/TSG101 interaction to inhibit HIV-1 budding; Potency, µM (doses to about 115 µM), for the others: at the highest dose activity change, negative = inhibition, usual class: inhibitors; Q99816; 340,000 tested, under 10 active; AID 493005; Fluorescence polarization, FITC-PTAP peptide / Tsg101 binding; active means well fitted inhibition curve with a large enough effect in the main read-out, with a control signal flat, not every such curve was filed as active; inconclusive means small, poorly fitted or top-dose-only effect, or effect the other way, or a change in a side signal; inactive means no such curve, though single readings can be large or run the other way; further: potency means the concentration at half of the fitted maximal effect; % of control where 0% means no effect
#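 Compounds were pin-transferred onto Tsg101 binding domain (10 uM final) in HEPES pH 7.5 buffer, then FITC-PTAP peptide was added at 50 nM final. After 20 min at RT, polarization reported peptide displacement across a qHTS concentration series.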
# D3 antag = antagonists of human D3 dopamine receptor; P35462; D3R cells, DiscoveRx beta-arrestin luminescence, antagonist mode; hits give low values; max response, negative = inhibition, %; actives 2.5% (n = 360,000); AID 652054; in the data active means max response below about -50%; inconclusive means no clear call, values can overlap the other calls; further: on the % scale 0 is the no-effect control and ±100 the full control effect
#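 Cells expressing the human receptor were seeded at 1500 cells/well, incubated overnight at 37 degrees C in 5% CO2, then exposed to library compounds with dopamine controls for 90 minutes at 37 degrees C before luminescent detection.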
# Rango complex inh = inhibitors of Rango-importin beta complex formation; Potency, µM (top dose mostly 92.2 µM), for the others: at the highest dose inhibition of complex formation; Rango CFP/YFP FRET sensor + importin beta, 45 min; actives 0.031% (n = 340,000);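 further: potency means the concentration at half of the fitted maximal effect; 0% = DMSO wells and 100% = buffer wells lacking importin beta; nearly all actives have a fitted effect of over 15% in size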
# Target sequence (Q14974 whole entry, looked up): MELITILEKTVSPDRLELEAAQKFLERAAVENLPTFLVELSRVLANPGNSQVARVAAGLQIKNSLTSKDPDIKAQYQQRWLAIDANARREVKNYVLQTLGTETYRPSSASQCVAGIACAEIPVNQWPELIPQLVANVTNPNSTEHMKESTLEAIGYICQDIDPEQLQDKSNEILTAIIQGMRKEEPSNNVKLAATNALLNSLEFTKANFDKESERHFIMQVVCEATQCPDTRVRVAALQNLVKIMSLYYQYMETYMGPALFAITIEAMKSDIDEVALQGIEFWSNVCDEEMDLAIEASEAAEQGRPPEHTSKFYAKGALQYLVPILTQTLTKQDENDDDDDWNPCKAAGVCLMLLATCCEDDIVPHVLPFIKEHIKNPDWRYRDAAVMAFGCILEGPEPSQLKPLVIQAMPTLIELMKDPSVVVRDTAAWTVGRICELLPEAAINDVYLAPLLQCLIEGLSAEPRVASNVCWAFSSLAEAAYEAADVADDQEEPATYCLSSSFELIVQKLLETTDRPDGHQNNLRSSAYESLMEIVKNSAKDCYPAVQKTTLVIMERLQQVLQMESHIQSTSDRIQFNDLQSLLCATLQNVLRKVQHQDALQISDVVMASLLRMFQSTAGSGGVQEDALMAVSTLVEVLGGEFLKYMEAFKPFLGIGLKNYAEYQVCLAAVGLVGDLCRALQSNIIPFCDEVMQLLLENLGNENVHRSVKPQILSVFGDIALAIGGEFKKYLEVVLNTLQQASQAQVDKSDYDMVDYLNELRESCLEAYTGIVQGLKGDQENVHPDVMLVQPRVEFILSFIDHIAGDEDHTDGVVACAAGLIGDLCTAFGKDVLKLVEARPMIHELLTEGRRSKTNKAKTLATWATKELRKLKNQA
#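 FRET biosensor (snurportin 1 IBB flanked by EYFP and cerulean), 50 nM, with compound 5 min, then 0.125 microM importin beta in PBS, 1 mM DTT, 0.02% Tween-20, 0.1% BSA. CFP/YFP ratio read after 45 min at room temperature; pre-read flags interference.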
# Mm-Cpn inhibitor = inhibitors of Methanococcus maripaludis chaperonin TRiC (MmCpn). AID 504842. actives 0.031% (n = 330,000). Potency, µM (highest dose often 76.9 µM), for inactives: at the highest dose activity, negative = inhibition, actives largely listed as inhibitors. purified Mm-Cpn ATPase, ADP Transcreener TR-FRET; active means well fitted inhibition curve with a large enough effect; inconclusive means small, poorly fitted or top-dose-only effect; further: potency means the concentration at half of the fitted maximal effect; on the % scale 0 is the no-effect control and ±100 the full control effect; nearly all actives have a fitted effect of over 80% in size
#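 ATPase turnover read by TR-FRET ADP competition (Eu cryptate antibody/ADP-d2, 665/590 nm): 10uM ATP final, 25nM Mm-CPN final, 30 min 37degC after 10-min compound preincubation, pH 7.4 Tris/KCl/MgCl2/DTT buffer.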
# D3 ag = D3 dopamine receptor (human) agonism; P35462; D3R DiscoveRx beta-arrestin cells, luminescence, 90 min; max activation, %; actives 0.58% (n = 410,000); in the data active means max activation above about 30%; further: 0% is about no effect
#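 Agonist-mode cell screen: cells plated at 1500/well and incubated overnight at 37 °C, then exposed to library compounds for 90 min at 37 °C. Detection reagent was added for 30–60 min at room temperature, and luminescence was read.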
# Numbers without * were called inactive; ? = inconclusive; nt = no result shown; ! = not confirmed by another sample. Unless noted, the call rests on the fitted dose curve.
SMILES,Rango dissoc inh,TSG101-PTAP inh,D3 antag,Rango complex inh,Mm-Cpn inhibitor,D3 ag
COc1cc([N+](=O)[O-])cc(/C=N/N(CCC#N)C(C)=O)c1O,-17.4%,3.3%,-58.8*,-1.4%,-2.9%,-12.0
Cc1cccc(-n2ncc3c(N4CCN(c5ccccc5)CC4)ncnc32)c1,nt,nt,nt,nt,nt,9.4
Cc1cccn2c(=O)c3cc(C#N)c(=N)n(CCN4CCOCC4)c3nc12,8.2µM*,-1.2%,16.1,?,1.7%,-3.5
Cc1ccc2oc(=O)c3cnn(CC(=O)NCCCOC(C)C)c3c2c1,-4.2%,1.6%,-84.2*,-4.2%,-0.7%,1.6
CCC1CCc2sc(C(=O)NCC(c3ccc(OC)cc3)N3CCOCC3)cc2C1 (stereo unspecified),-4.1%,2.8%,-90.5*,-2.1%,1.5%,-5.1
Cc1ccc(NC(=O)c2ccc(CNS(=O)(=O)c3ccc4c(c3)C(C)(C)C(=O)N4C)cc2)cc1C,nt,nt,nt,nt,nt,12.9
C(=C\c1ccccc1)/CN1CCN(C(c2cccs2)c2nnnn2-c2ccc3c(c2)OCCO3)CC1 (stereo unspecified),nt,nt,-79.4*,nt,nt,-18.8
CCCn1c(=O)sc2cc(NC(=O)c3ccc(OC)c(Br)c3)ccc21,nt,nt,nt,nt,nt,5.8
Nc1nonc1C(=O)NCCNCc1c(OCc2ccccc2F)ccc2ccccc12,-1.3%,-0.1%,-55.2*,-5.4%,-2.3%,-53.2
CCOC(=O)C(=O)N(C)c1c(CC)nc2c(OCCC3CCCCC3)cccn12,nt,nt,-84.4*,nt,nt,-22.2
Cc1ccc(S(=O)(=O)N2CCCCC2C(=O)N2CCN(Cc3ccccc3)CC2)cc1 (stereo unspecified),5.6%,0.2%,-51.9*,-1.3%,0.9%,-45.4
Cc1ccccc1CNCCCSc1nnnn1-c1ccccc1,nt,nt,nt,nt,nt,-25.5
O=[N+]([O-])c1cc(CN2CCOCC2)c2cccnc2c1O,-1.3%,-0.1%,-1.1,-1.8%,-1.4%,5.7
Cc1ccccc1OCC(O)CN1CCCCC1 (stereo unspecified),8.0%,-3.8%,4.4,0.2%,1.0%,-8.0
CCc1ccc(CNC(=O)CN(c2ccc(C)cc2)S(=O)(=O)N(C)C)cc1,nt,nt,nt,nt,nt,-12.3
Cc1ccc(Cn2c(CN3CCN(C(=O)c4ccco4)CC3)nc3c2c(=O)n(C)c(=O)n3C)cc1,9.1%,-0.6%,20.4,4.9%,0.5%,37.0*
O=C(NCCCN1CCN(c2ccccc2)CC1)C1CCCN(c2ncnc3c2nc2n3CCCCC2)C1 (stereo unspecified),1.2%,-0.5%,-67.1*,-0.4%,-0.4%,15.5
COc1ccc2c(CC(=O)Nc3nccs3)coc2c1,-15.3%,-1.7%,-3.5,?,-0.5%,-4.0
O=C(CCN1CCN(C(=O)c2ccco2)CC1)Nc1ccc(F)cc1,4.0%,-3.1%,14.7,4.0%,1.8%,4.2
COc1cc2c(cc1OC)C(COc1ccc3c(C)cc(=O)oc3c1)N(C(=O)c1ccc(C)c(C)c1)CC2 (stereo unspecified),nt,nt,nt,nt,nt,3.5
O=C(NCc1ccco1)c1ccc2c(c1)N(Cc1ccccc1F)C(=O)c1ccccc1S2=O (stereo unspecified),nt,nt,nt,nt,nt,2.6
O=C(NCc1cccs1)C(=O)NCC(c1ccco1)N1CCN(c2ccccc2F)CC1 (stereo unspecified),-14.9%,-2.9%,21.9,-2.0%,0.5%,72.9*
O=C(OCC1CCNCC1)c1ccc2c(c1)OCO2,2.2%,0.1%,4.1,0.3%,-2.8%,3.4
O=c1[nH]c(Nc2ccccc2)cc2cc(Br)ccc12,?,-19.6%,-22.4,?,nt,-18.5
O=C(CCN1CCN(C/C=C/c2ccccc2)CC1)Nc1ccccc1,1.1%,-2.1%,-57.8*,-2.1%,-1.1%,3.7
SMILES,Rango dissoc inh,TSG101-PTAP inh,D3 antag,Rango complex inh,Mm-Cpn inhibitor,D3 ag
C=CCN1CCN(C(=O)c2cc3c(s2)CCCC3)CC1,-10.1%,-7.4%,-58.3*,1.3%,-0.2%,-25.9
CCN(CC)CCOC(=O)C(c1ccccc1)c1ccccc1,3.2%,0.2%,-66.6*,-1.0%,-1.5%,-82.0
CCOc1ccc(Cn2nnc(C(=O)Nc3cccc(SC)c3)c2N)cc1,nt,nt,nt,nt,nt,-11.8
Cc1ccc(NC(=S)N/N=C/c2cccn2Cc2ccccc2F)cc1,8.5%,-6.1%,-53.4*,1.8%,-2.5%,8.0
COC(=O)c1ccc(Cl)cc1NC(=O)N(Cc1ccc(C)o1)C1CCN(C(C)=O)CC1,nt,nt,nt,nt,nt,1.4
O=C(Nc1ccccc1C(=O)NCCCN1CCOCC1)c1ccc(Cl)cc1,8.3%,nt,-54.0*,-2.8%,-4.9%,-17.5
COC(=O)C1CCN(Cc2ccc(OCCCN3CCN(c4ccc([N+](=O)[O-])cc4)CC3)cc2)CC1,10.5%,-7.9%,-51.7*,-1.8%,0.2%,-13.3
CCOc1ccc(/C=C/c2nc(C#N)c(N(C)C)o2)cc1,nt,nt,nt,nt,nt,7.5
CCCc1cc(=O)[nH]c(SCc2nc(-c3ccccc3)no2)n1,nt,nt,nt,nt,nt,-8.5
CCOc1ccccc1-c1nc(CN2CCCN(C(=O)c3ccco3)CC2)c(C)o1,-1.3%,nt,-78.8*,-1.9%,-6.9%,-39.7
COc1ccc(NC(=O)CN(C)C(=O)/C=C/c2cn(-c3ccccc3)nc2-c2ccc(C)cc2)cc1,12.0%,-3.5%,-55.2*,-1.5%,-10.9%,-1.9
Cc1ccc(-n2nc3cc(C)c(N)cc3n2)cc1,18.4µM*,-0.4%,32.8,?,-3.8%,0.8
Cc1ccc(C)c(CSc2nc3ncccc3[nH]2)c1,nt,nt,nt,nt,nt,6.6
Cc1ccc(CNC(=O)CCCn2c(=O)c3ccccc3n(CC(=O)C(C)(C)C)c2=O)cc1,nt,nt,nt,nt,nt,8.8
COC(=O)c1cc(OC)c(OC)cc1NC(=S)Nc1cc(Cl)ccc1OC,28.0%,1.2%,-8.0,3.3%,-0.8%,-1.4
CC(=O)NC(=S)Nc1cccc([N+](=O)[O-])c1,8.6%,0.7%,4.9,-0.5%,3.6%,-0.2
Oc1c(Cl)cc(Cl)cc1CNc1ccc(Br)cn1,-7.1%,-3.5%,-54.6*,0.9%,3.7%,4.8
CCc1ccc2c(c1)C(=O)C(=O)N2CCS(=O)(=O)c1ccccc1,-4.4%,-1.4%,-26.0,-2.7%,-2.0%,-5.5
COc1ccccc1N1CCN(c2ncc3c(n2)CCN(Cc2ccc(C)s2)C3)CC1,nt,nt,nt,nt,nt,4.0
O=C(Nc1ccc(C(F)(F)F)cc1Cl)c1ccc(Cn2cc(Br)cn2)o1,0.8%,-2.7%,-75.3*,0.5%,nt,-1.4
CCOc1ccc(NS(=O)(=O)c2ccc(NC(=S)NC(C)=O)cc2)cc1,-8.7%,-7.8%,-26.7,0.0%,-0.7%,-8.7
CCCCN1C(=N)N([C@@H](C)CN2CCC[C@H]2CN2C(N)=NC[C@H]2CC(C)C)C[C@H]1Cc1ccccc1,1.9%,-4.2%,-18.4,0.9%,-0.2%,-8.9
